# Data from PubChem BioAssay (NCATS).
# Records with an inconclusive call do not appear. Where a call stands in place of a potency, no number is given. Calls of active or inactive are those of the source. Unless noted, calls come from the whole dose curve; as a rule, active = well fitted curve in the direction sought with a large enough effect; inconclusive = small, poorly fitted or top-dose-only effect, or another doubt; inactive = no such curve, though single readings can be large; an effect the other way counts as inactive or inconclusive.
# Assays:
# [1] = target: Cytochrome P450 1A2 (Homo sapiens) (UniProt P05177); experiment: p450-cyp1a2 (AID 410; calls by dose curve)
# Method in brief: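 O-Demethylation of luciferin 6' methyl ether by human CYP1A2 is monitored as luciferase luminescence. Substrate sits at Km (100uM); enzyme is 20nM. Values are scaled to 57 uM furafylline as maximal inhibition.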
# [2] = target: Glucocorticoid receptor (Homo sapiens) (UniProt P04150); experiment: GR-GFP Redistribution (AID 450;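 active = compounds whose dose series gives a full or clear partial fitted curve of increased nuclear translocation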; note: potency is the fitted concentration of half-maximal effect); conditions: U2OS GR-GFP nuclear translocation, laser cytometry, 2 h
# [3] = target: Glucocorticoid receptor (Homo sapiens) (UniProt P04150); experiment: GR-EFC Redistribution (AID 451; calls by dose curve; note: potency is the fitted concentration of half-maximal effect); conditions: CHO-K1 GR-EFC translocation, beta-gal luminescence, 2 h
# Method in brief: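 CHO-K1 cells expressing nuclear EA and GR-ED fragments of b-gal; compounds titrated up to 46 uM final, 2 h at 37 C. GR nuclear translocation read as complemented b-gal luminescence after 1 h RT detection.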
# [4] = target: Mitogen-activated protein kinase 10 (Mus musculus) (UniProt Q61831); experiment: JNK3 AlphaScreen Assay (AID 530; active = well fitted curve in either direction with a large enough effect, not every such curve was filed as active;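 note: kinase came from lysate of stimulated human HepG2 cells; signal reports phosphorylation of biotinylated GST-cJun 1-79 at Ser73 with 10 µM ATP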)
# Method in brief: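 Activity was read by AlphaScreen after JNK3-containing HepG2 lysate (cytokine pre-activated) phosphorylated biotinylated GST-cJun with 10 uM ATP at room temperature. Phospho-Ser73 cJun antibody with Protein-A acceptor beads provided detection.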
# [5] = target: 3',5'-cyclic-AMP phosphodiesterase 4B (Homo sapiens) (UniProt Q07343); experiment: qHTS Assay for Inhibitors of PDE-IV (AID 607; active = well fitted activation curve with a large enough effect in the main read-out, with a control signal flat, not every such curve was filed as active)
# Method in brief: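 Cell-based read-out of cAMP via a modified cyclic nucleotide-gated channel and membrane potential dye (535/590 nm) in HEK293 cells expressing PDE4 endogenously. Compounds tested up to 22.9 uM final; 100 uM RO 20-1724 reference.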
# [6] = qHTS Assay for Lipid Storage Modulators (AID 1519; calls by dose curve); conditions: Drosophila S3 cells, BODIPY lipid droplet/cell ratio, laser cytometry, cells loaded with oleic acid
# Method in brief: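 Cells seeded at 5,000 per well were treated with compounds over a concentration series and loaded with oleic acid (400 uM, as added). Lipid droplet fluorescence (488 nm excitation, 500-530 nm channel) was read by laser-scanning cytometry and normalized to 20 uM Triacsin C.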
# [7] = target: Ubiquitin carboxyl-terminal hydrolase 1 (Homo sapiens) (UniProt O94782); experiment: Inhibitors of USP1/UAF1: Pilot qHTS (AID 504865);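 note: rhodamine fluorescence freed from ubiquitin-rhodamine substrate followed over time; top concentration of the series differs between compounds; nearly all actives have a fitted effect of over 35% in size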
# Method in brief: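 Enzyme-free wells gave the negative control, while test wells held 1nM USP1/UAF1 preincubated with compound for 15 min at room temperature. Ub-Rho at 150nM final started the reaction, and fluorescence at 480/540 nm was recorded kinetically.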
# [8] = target: DNA dC->dU-editing enzyme APOBEC-3G (Homo sapiens) (UniProt Q9HC16); experiment: qHTS for inhibitors of Vif-A3G interactions: Validation (AID 588379)
# Method in brief: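 Yellow fluorescence (Ex 488, Em 500-530) of Vif-coexpressing HeLa A3G-eYFP cells, scanned by Acumen cytometer, reports blocked A3G degradation. Cells plated at 700/well overnight at 37 deg C before compound addition, then a further overnight compound incubation at 37 deg C.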
# [9] = system: Zika virus NS2B-NS3 protease; experiment: Primary screen GU AMC qHTS for Zika virus inhibitors (AID 1347154); note: nearly all actives have a fitted effect of over 70% in size
# Method in brief: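 Unlinked Zika NS2B hydrophilic domain–NS3 protease complex at 25 nM in 10 mM Tris-HCl pH 8.0, 0.01% Tween 20, with an AMC peptide substrate. Fluorescence change (340/450 nm) over 15 min at room temperature, normalized to controls, fitted to 4-parameter Hill.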
# [10] = Counterscreen qHTS for small molecule stabilizers of the endoplasmic reticulum resident proteome: GLuc-NoTag assay (AID 1508627)
# Method in brief: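 Counterscreen line: SH-SY5Y-GLuc-NoTag. Seed, 5 h; compound, 19 h; thapsigargin 100 nM, 4 h; 37C/5% CO2. Readout: secreted GLuc luminescence, coelenterazine 0.07x final, no lysis.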
# [11] = Confirmatory qHTS for small molecule stabilizers of the endoplasmic reticulum resident proteome: Secreted ER Calcium Modulated Protein (SERCaMP) assay (AID 1508628); note: potency is the fitted concentration of half-maximal effect; nearly all actives have a fitted effect of over 40% in size
# Method in brief: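 Reporter secretion upon ER calcium depletion (100 nM thapsigargin, 4 h, 37C) is measured as medium luminescence with coelenterazine, after 16 h compound pretreatment of SH-SY5Y-GLuc-SERCaMP cells; primary at three concentrations up to 38.3 uM, follow-up at 11 (up to 76.6 uM).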
# [12] = Cell Viability qHTS for small molecule stabilizers of the endoplasmic reticulum resident proteome (AID 1508629); conditions: cell viability counter-screen, 100 nM thapsigargin for final 4 h;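 note: human SH-SY5Y neuroblastoma cells carrying the GLuc-SERCaMP reporter; compound exposure about 46 h in total before the viability read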
# [13] = Validation of Assay for Modulators of Lamin A Splicing (AID 1459; active = well fitted curve in the direction sought with a large enough effect in the signal ratio; the % refers to the signal ratio;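 note: cells exposed to compound for two days before reading; ratio rise marks activators and ratio drop marks inhibitors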)
# Method in brief: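 Dual-reporter HeLa S3 line (lamin A-EGFP minigene, DsRed2) treated with compounds 48 hrs, 0.5% DMSO final. Endpoint: EGFP/DsRed2 total intensity ratio from laser-scanning microplate cytometry.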
# [14] = target: DNA repair nuclease/redox regulator APEX1 (Homo sapiens) (UniProt P27695); experiment: qHTS Validation Assay for Inhibitors of the Human Apurinic/apyrimidinic Endonuclease 1 (APE1) (AID 1705;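 note: TAMRA fluorescence gain over two minutes as APE1 cuts a quenched THF abasic duplex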)
# Method in brief: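 Substrate: 50 nM final fluorophore/quencher THF-abasic duplex. Enzyme preincubated with compounds 15 min, RT. Progress derived from fluorescence difference, third minus first kinetic read.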
# [15] = Counterscreen for APE1 Inhibitors: Fluorescent Dye Displacement Validation Assay (AID 1707)
# Method in brief: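 Counterscreen flags promiscuous DNA binders: compounds displacing ThO from duplex DNA (abasic THF site, 50 nM) reduce 540 nm emission (480 nm excitation). ThO 250 nM final; Tris-HCl pH 7.5 with NaCl, MgCl2 and Tween-20.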
# [16] = target: Endonuclease 4 (Escherichia coli (strain K12)) (UniProt P0A6C1); experiment: Counterscreen for APE1 Inhibitors: qHTS Validation Assay for Inhibitors of Endonuclease IV (AID 1708)
# Method in brief: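 Conditions: 2 nM enzyme, 50 nM TAMRA/BHQ-2 substrate, pH 7.5 Tris buffer with 2 mM MgCl2, RT. Compound preincubation 15 min; readout three fluorescence reads 60 s apart, third-minus-first.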
# [17] = qHTS for differential inhibitors of proliferation of Plasmodium falciparum line 7G8 (AID 1815);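 note: potency is the fitted concentration of half-maximal effect; parasite growth measured after three days of incubation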
# [18] = qHTS for differential inhibitors of proliferation of Plasmodium falciparum line GB4 (AID 1816); conditions: Potency: Plasmodium falciparum GB4 proliferation inhibition;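 note: potency is the fitted concentration of half-maximal effect; parasite growth measured after 72 h incubation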
# [19] = qHTS for differential inhibitors of proliferation of Plasmodium falciparum line 3D7 (AID 1876); note: potency is the fitted concentration of half-maximal effect
# [20] = qHTS for differential inhibitors of proliferation of Plasmodium falciparum line Dd2 (AID 1882); conditions: Potency: Plasmodium falciparum Dd2 proliferation inhibition; note: potency is the fitted concentration of half-maximal effect; nearly all actives have a fitted effect of over 65% in size
# Method in brief: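 SYBR Green DNA fluorescence (ex 485, em 535 nm) after overnight lysis quantifies parasite growth; compound exposure lasted 72 h at 37 C on infected red cells at 2.5% hematocrit, 0.3% parasitemia (final). Artemisinin 0.29 uM and vehicle wells define normalization.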
# [21] = qHTS for differential inhibitors of proliferation of Plasmodium falciparum line W2 (AID 1883); conditions: Potency: Plasmodium falciparum W2 proliferation inhibition;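 note: potency is the fitted concentration of half-maximal effect; parasites grown with compound for 72 h before lysis and staining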
# [22] = qHTS for differential inhibitors of proliferation of Plasmodium falciparum line HB3 (AID 1886); conditions: Potency: Plasmodium falciparum HB3 proliferation inhibition;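 note: potency is the fitted concentration of half-maximal effect; parasites grown with compound for 72 h before SYBR Green readout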
# [23] = target: Ferritin light chain (Equus caballus) (UniProt P02791); experiment: qHTS Validation Assay for Identification of Novel General Anesthetics (AID 2323)
# Method in brief: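 Normalized fluorescence response, scaled between free 1-AMA and 1-AMA/apoferritin complex, fitted to a four-parameter Hill equation for concentration-effect values. Binding mix: 10 uM horse-spleen apoferritin, 50% saturated 1-AMA in PBS; read 380/535 nm after 10 min.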
# [24] = target: ATP-dependent DNA helicase Q1 (Homo sapiens) (UniProt P46063); experiment: qHTS Validation Assay for Inhibitors of RecQ-Like Dna Helicase 1 (RECQ1) (AID 2353)
# Method in brief: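 RECQ1T1 50 nM; forked duplex (20 bp + 30-nt ss tails) 200 nM, ATP 2 mM final; pH 8.0, 2 mM MgCl2, 2.5 ug/ml poly(dI-dC); 15 min compound preincubation; discontinuous kinetic read over 2 h at RT.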
# [25] = target: RecQ-like DNA helicase BLM (Homo sapiens) (UniProt P54132); experiment: qHTS Validation Assay for Inhibitors of Bloom's syndrome helicase (BLM) (AID 2364)
# Method in brief: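 50 nM BLM preincubated 15 min at room temperature with compound in pH 8.0 Tris buffer containing 2.5 ug/ml poly(dI-dC); started with 200 nM TAMRA/BHQ-2 forked duplex and 2 mM ATP (final). Unwinding read as TAMRA fluorescence increase, two reads 2 h apart.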
# [26] = Validation screen for small molecules that induce DNA re-replication in MCF 10A normal breast cells (AID 463097); note: nearly all actives have a fitted effect of over 60% in size
# Method in brief: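 Following 48 hr compound incubation (37 C, 5% CO2), MCF 10A cells receive Hoechst for 40 min at 37 C. Nuclei are then scanned (excitation 405 nm, emission 500-530 nm) for total fluorescence intensity.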
# [27] = target: M-phase phosphoprotein 8 (Homo sapiens) (UniProt Q99549); experiment: qHTS Validation Assay for Inhibitors for MPP8 Chromodomain Interactions with Methylated Histone Tails (AID 488949);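 note: 50 nM MPP8 with 50 nM peptide preformed then compounds added for 30 min; AlphaScreen signal from MPP8 chromodomain bound to biotinylated H3K9me3 peptide; top concentration of the series differs between compounds; nearly all actives have a fitted effect of over 55% in size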
# Method in brief: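 Chemiluminescent proximity assay: histidine-tag capture via nickel acceptor beads, biotin peptide via streptavidin donor beads. Protein and peptide each at 50 nM, pH 7.4, with 30 min incubations at room temperature for complex formation, compound exposure and bead binding.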
# [28] = target: Thyrotropin receptor (Homo sapiens) (UniProt P16473); experiment: qHTS Assay for Antagonists of the Thyroid Stimulating Hormone Receptor (AID 488980)
# Method in brief: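 Inhibition of TSH-stimulated cAMP accumulation was quantified by homogeneous time-resolved FRET in TSHR-transfected HEK293 cells. Agonist: TSH, 4 nM final (EC80).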
# [29] = target: Thyrotropin-releasing hormone receptor (Homo sapiens) (UniProt P34981); experiment: qHTS for Small Molecule Agonists and Allosteric Enhancers of Human TRH Receptor: Validation Screen for Agonists (AID 493127;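 active = calcium activation more than 3 SD above the typical response in the agonist read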;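 note: intracellular calcium rise by fluo-8 fluorescence before TRH EC20 addition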); conditions: TRH receptor agonist cell assay; at 2 µM; stronger effect = higher value
# Method in brief: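 Compounds are added by online pintool to dye-loaded TRHR cells while fluorescence is recorded every second. A rise in calcium signal during the agonist read marks activation; a later 10 nM TRH addition (EC20) serves the separate enhancer mode.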
# [30] = target: Galactokinase (Homo sapiens) (UniProt P51570); experiment: qHTS Validation Assay for Inhibitors of Human Galactokinase (GALK) (AID 493189)
# Method in brief: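 Enzyme activity is inferred from ATP consumption: human GALK phosphorylates galactose (100 uM) using 35 uM ATP for 1 h at room temperature, and luciferase-based Kinase-Glo Plus reports unconsumed ATP.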
# [31] = Validation screen for small molecules that induce DNA re-replication in SW480 colon adenocarcinoma cells (AID 504364)
# Method in brief: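 Image-based qHTS: compounds were incubated with SW480 cells for 48 hr, nuclei stained with Hoechst, and per-nucleus fluorescence intensity scanned to flag cells with excess DNA content.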
# [32] = target: Voltage-gated inwardly rectifying potassium channel KCNH2 (Homo sapiens) (UniProt Q12809); experiment: qHTS Assay for Small Molecule Inhibitors of the Human hERG Channel Activity (AID 588834);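 note: top concentration of the series differs between compounds; lower thallium flux fluorescence means stronger hERG block; nearly all actives have a fitted effect of over 50% in size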
# Method in brief: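 Homogeneous FluxOR thallium flux assay using hERG-expressing U2OS cells (BacMam). Compound treatment about 10 minutes preceded stimulation; reduced fluorescence taken as channel block.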
# Glucocorticoid receptor (Homo sapiens), sequence (P04150 whole entry, looked up, the tested form may be a part): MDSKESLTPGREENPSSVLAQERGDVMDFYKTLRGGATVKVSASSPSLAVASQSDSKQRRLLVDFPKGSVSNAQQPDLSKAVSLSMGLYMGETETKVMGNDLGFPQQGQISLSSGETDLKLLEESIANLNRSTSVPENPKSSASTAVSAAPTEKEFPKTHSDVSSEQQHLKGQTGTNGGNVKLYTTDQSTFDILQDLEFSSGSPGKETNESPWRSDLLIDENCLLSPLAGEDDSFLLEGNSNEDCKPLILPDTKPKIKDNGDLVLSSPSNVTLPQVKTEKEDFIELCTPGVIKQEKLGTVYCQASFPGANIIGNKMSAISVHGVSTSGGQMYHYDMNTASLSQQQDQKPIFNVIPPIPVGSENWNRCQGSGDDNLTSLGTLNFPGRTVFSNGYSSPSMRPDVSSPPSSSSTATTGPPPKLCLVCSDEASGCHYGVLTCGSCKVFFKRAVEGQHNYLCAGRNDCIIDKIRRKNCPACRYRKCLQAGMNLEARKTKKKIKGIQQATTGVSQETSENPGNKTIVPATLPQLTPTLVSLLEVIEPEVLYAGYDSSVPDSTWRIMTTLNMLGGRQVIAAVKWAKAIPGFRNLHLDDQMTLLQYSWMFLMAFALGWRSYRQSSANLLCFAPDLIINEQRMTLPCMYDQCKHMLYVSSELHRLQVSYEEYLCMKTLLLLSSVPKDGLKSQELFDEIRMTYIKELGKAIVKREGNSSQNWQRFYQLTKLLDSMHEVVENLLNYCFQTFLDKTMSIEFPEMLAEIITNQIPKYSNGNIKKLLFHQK
# Ferritin light chain (Equus caballus), sequence (P02791 2-175 limits assumed): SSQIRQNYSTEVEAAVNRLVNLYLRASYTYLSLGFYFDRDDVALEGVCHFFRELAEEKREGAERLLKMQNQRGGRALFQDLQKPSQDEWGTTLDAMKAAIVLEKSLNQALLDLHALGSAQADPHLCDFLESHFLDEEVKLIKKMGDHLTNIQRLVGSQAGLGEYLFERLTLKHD
# ATP-dependent DNA helicase Q1 (Homo sapiens), sequence (P46063 whole entry, looked up): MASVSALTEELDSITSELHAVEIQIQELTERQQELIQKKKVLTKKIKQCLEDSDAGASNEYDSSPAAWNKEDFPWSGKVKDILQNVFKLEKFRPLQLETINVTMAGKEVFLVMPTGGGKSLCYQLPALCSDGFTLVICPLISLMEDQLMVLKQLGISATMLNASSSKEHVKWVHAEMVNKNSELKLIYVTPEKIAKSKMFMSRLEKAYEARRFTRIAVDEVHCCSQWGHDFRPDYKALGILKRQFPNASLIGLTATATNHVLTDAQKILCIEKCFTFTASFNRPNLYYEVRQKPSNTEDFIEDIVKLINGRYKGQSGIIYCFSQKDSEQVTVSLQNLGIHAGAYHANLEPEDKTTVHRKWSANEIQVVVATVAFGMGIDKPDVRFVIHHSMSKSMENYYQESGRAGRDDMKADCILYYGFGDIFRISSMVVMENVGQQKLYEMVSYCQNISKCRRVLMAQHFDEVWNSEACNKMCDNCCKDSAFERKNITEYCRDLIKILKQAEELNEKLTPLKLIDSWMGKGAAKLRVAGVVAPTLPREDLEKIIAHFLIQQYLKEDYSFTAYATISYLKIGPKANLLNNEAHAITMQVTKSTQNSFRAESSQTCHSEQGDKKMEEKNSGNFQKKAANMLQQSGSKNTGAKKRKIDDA
# Galactokinase (Homo sapiens), sequence (P51570 whole entry, looked up): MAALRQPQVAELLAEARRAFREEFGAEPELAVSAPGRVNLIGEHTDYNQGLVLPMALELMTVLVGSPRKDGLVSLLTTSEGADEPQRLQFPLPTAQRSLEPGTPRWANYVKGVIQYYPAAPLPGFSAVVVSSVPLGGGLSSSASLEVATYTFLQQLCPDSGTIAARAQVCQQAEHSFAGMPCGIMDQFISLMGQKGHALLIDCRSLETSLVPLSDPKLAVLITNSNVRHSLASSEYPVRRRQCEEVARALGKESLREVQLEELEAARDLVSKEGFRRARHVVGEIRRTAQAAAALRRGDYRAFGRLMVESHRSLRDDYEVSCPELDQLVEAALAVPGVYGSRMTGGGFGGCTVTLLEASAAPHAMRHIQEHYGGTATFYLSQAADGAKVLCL
# DNA repair nuclease/redox regulator APEX1 (Homo sapiens), sequence (P27695 whole entry, looked up): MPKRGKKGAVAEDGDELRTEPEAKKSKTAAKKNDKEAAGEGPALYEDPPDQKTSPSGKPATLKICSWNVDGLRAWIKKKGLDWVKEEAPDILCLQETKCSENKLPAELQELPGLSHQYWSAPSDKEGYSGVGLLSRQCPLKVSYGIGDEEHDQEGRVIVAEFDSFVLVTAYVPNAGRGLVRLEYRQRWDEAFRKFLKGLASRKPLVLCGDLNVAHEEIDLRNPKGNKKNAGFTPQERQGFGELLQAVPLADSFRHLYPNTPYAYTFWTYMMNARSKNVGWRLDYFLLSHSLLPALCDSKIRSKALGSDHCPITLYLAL
# M-phase phosphoprotein 8 (Homo sapiens), sequence (Q99549 whole entry, looked up): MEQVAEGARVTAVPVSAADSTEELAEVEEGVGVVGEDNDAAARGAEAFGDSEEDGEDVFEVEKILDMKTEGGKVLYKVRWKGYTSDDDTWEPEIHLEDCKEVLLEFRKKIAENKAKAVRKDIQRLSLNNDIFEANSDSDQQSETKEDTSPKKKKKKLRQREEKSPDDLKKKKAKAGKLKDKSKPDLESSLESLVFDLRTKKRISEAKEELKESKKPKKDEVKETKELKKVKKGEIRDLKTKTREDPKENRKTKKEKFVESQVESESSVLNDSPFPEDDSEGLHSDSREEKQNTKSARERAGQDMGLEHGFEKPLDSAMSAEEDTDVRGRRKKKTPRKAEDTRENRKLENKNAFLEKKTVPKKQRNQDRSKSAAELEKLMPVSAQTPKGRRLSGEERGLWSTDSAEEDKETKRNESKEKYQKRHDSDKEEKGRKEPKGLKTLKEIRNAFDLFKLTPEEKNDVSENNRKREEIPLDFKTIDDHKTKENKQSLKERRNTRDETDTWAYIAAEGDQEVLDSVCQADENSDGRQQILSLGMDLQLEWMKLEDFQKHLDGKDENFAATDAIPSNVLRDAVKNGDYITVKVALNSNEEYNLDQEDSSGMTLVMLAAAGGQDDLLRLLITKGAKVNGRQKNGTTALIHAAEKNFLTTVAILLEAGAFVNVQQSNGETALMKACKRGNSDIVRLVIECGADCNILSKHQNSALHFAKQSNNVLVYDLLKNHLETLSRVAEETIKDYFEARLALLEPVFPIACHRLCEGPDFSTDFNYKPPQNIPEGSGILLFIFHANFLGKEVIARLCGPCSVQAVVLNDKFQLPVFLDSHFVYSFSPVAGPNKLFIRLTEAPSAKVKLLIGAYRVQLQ
# Voltage-gated inwardly rectifying potassium channel KCNH2 (Homo sapiens), sequence (Q12809 whole entry, looked up): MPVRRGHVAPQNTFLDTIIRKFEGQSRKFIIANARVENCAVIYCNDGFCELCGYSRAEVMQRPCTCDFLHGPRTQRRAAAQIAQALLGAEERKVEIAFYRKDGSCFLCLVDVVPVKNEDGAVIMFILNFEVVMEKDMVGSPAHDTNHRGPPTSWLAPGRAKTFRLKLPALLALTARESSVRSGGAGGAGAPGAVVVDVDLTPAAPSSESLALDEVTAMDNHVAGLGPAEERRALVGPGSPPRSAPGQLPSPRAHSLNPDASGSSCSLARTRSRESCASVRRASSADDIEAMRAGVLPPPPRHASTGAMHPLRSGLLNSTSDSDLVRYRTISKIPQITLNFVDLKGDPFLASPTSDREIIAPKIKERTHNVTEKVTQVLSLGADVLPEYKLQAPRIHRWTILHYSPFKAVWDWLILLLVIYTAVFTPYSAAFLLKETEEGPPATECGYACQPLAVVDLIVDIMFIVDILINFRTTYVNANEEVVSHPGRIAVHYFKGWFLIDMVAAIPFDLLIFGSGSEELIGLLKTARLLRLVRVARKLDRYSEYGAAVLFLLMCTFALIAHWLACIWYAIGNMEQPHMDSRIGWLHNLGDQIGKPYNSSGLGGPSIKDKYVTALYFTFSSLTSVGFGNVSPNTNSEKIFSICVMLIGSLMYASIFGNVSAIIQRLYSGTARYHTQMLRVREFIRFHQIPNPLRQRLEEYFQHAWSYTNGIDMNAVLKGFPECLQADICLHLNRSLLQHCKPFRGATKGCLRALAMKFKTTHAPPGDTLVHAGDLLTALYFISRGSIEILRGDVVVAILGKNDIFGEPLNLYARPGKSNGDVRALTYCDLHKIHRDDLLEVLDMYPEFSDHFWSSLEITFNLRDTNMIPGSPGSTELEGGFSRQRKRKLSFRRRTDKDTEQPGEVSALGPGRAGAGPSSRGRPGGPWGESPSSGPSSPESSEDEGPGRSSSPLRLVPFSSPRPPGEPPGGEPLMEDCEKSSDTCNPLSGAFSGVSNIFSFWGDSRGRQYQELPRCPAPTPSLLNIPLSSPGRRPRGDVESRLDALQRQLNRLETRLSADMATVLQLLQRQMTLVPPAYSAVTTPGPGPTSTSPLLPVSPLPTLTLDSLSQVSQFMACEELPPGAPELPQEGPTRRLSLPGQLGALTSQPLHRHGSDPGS
# Thyrotropin-releasing hormone receptor (Homo sapiens), sequence (P34981 whole entry, looked up): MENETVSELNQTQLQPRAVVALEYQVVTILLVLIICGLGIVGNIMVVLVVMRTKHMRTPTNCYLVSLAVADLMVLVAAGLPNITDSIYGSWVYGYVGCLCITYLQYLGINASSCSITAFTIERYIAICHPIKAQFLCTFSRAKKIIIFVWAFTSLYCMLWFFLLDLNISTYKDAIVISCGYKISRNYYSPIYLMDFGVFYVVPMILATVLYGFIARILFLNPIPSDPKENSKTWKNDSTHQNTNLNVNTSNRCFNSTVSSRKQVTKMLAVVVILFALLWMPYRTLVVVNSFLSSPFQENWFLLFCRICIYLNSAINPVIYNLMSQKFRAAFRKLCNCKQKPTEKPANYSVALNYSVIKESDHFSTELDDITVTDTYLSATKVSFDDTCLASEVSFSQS
smiles,measurement,setting,value
COc1ccc(NS(=O)(=O)c2ccc(I)cc2)cc1N1CCN(C)CC1,Potency,[1],inactive
same,Potency,[2],> 46 µM (inactive)
same,Potency,[3],> 46 µM (inactive)
same,Potency,[4],inactive
same,Potency,[5],inactive
same,"activity change, negative = inhibition",[6]; at 57.5 µM (top of the series),12.5% (inactive)
same,max response,[6]; measured here: cell count channel max response,18.9%
same,max response,[6]; measured here: lipid channel max response,28.9%
same,Potency,[7],inactive
same,Potency,[8],inactive
same,Potency,[9],inactive
same,Potency,[10],inactive
same,Potency,[11],7.94 µM (active)
same,max response,[12],-15.1% (inactive)
N=C(N)SCCN=C(N)N,Potency,[9],inactive
same,Potency,[10],inactive
same,max response,[12],-2.13% (inactive)
Cc1ccc(OCC(O)C(C)NC(C)C)c2c1CCC2 (stereo not drawn),outcome,[13],inactive
same,Potency,[14],inactive
same,Potency,[15],inactive
same,Potency,[16],inactive
same,Potency,[17],2.82 µM (active)
same,Potency,[18],2.82 µM (active)
same,Potency,[19],11.2 µM (active)
same,Potency,[20],12.6 µM (active)
same,Potency,[21],1.58 µM (active)
same,Potency,[22],11.2 µM (active)
same,outcome,[23],inactive
same,Potency,[24],inactive
same,Potency,[25],inactive
same,Potency,[26],inactive
same,Potency,[27],inactive
same,outcome,[28],inactive
same,activation,[29],2.81% (inactive)
same,outcome,[30],inactive
same,outcome,[31],inactive
same,Potency,[32],inactive
same,Potency,[9],inactive
